This is a sample that favours compounds with a hit; in the whole collection about 3.2% have one here.
Nrf2 inh – Nrf2 pathway inhibition. A549 ARE-Fluc reporter, luciferase luminescence, 18-24 h. Potency, µM (doses to about 46 µM), for inactives: at the top dose activity change, negative = inhibition, actives largely listed as inhibitors. 360,000 tested, 2.1% active; further: potency means the concentration at half of the fitted maximal effect; on the % scale 0 is the no-effect control and ±100 the full control effect; nearly all actives have a fitted effect of over 60% in size
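A549 ARE_Fluc cells, 5000/well, 5% FBS OPTI-MEM; compounds in dose-response, 18-24 h at 37 °C/5% CO2; CellTiter-Fluor viability read (Ex 405/Em 525), then BugLite luciferase luminescence = Nrf2 activity.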
BRCA1 expr up – BRCA1 expression activation; MCF7-BRCA1-FFLuc reporter, luminescence, 48 h; response scale: scaled: vehicle 0%, 10 µM genistein 100%; Potency, µM (highest dose often 46.1 µM), for the others: top-dose activation, most hits filed as activators; 380,000 tested, 1.1% active; AID 624202; further: potency means the concentration at half of the fitted maximal effect; nearly all actives have a fitted effect of over 80% in size
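Cells: MCF7-BRCA1-FFLuc, 2000/well. Exposure: 48 h, 37 °C, 5% CO2. Read: luminescence, 15 min post-substrate. Controls: genistein 10 microM (maximal activation), DMSO (neutral).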
p53 reactivator – re-activators of mutant p53 | 320,000 tested, 0.063% active | H1299 p53-A138V BP100-luciferase reporter, luminescence, 24 h | Potency, µM (top dose mostly 92.2 µM), for inactives: at the highest dose activity change, positive = activation, usual class: activators | AID 504706; further: potency means the concentration at half of the fitted maximal effect; % of control where 0% means no effect; nearly all actives have a fitted effect of over 45% in size
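H1299 (p53-null), stable ts p53-A138V + BP100-Luc; 1000 cells/well, Opti-MEM/10% FBS; cpd 4 pt, 1:5; 24 h, 37 deg C, 5% CO2; detection reagent 10 min RT; luminescence.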
Nrf2 activator – activates Nrf2 signaling. AREc32 ARE-luciferase reporter (MCF7-derived line), luminescence, 24 h. Potency, µM (doses to about 46.1 µM), for the others: at the highest dose activation, actives largely listed as activators. 410,000 tested, 0.31% active. AID 624171; further: potency means the concentration at half of the fitted maximal effect; % of control where 0% means no effect; nearly all actives have a fitted effect of over 65% in size
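Luminescent ARE reporter assay in AREc32_Fluc cells: overnight plating at 37 deg C, 24 hr compound incubation, Steady-Glo added, 30 min RT before reading.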
A549 viability – kills or reduces viability of A549 cells in Nrf2 counter-screen. Potency, µM (titrated, usually from 46 µM), without a hit: at the highest dose activity change, negative = cytotoxicity, hits mostly inhibitors. 390,000 tested, 0.16% active. AID 504648. A549 ARE-Fluc cells, CellTiter-Fluor viability, 18-24 h; further: potency means the concentration at half of the fitted maximal effect; on the % scale 0 is the no-effect control and ±100 the full control effect
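A549 ARE_Fluc cells in 5% FBS OPTI-MEM were exposed to compounds in concentration-response for 18-24 h at 37 deg C. Viability was read by CellTiter-Fluor fluorescence (Ex 405/Em 525) after 30 min, before the luciferase read.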
IL2 activator – IL-2 activation; IL-2 activation reporter assay, cell-based qHTS; stimulated with anti-CD3/CD4/CD28 beads; in transgenic mouse T cells; activation, % (series mostly up to about 46 µM); 360,000 tested, 0.065% active; AID 652025; in the data active means activation above about 50%; inconclusive means mostly about 30% to 49%; further: 0% is about no effect
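Unstimulated transgenic mouse T cells; 60-min compound exposure; bead-based TCR/CD4/CD28 stimulation; 18 h culture, 37 degrees C; dual fluorescence (EGFP, DsRed) plate cytometry.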
Starred values were filed as active, the others as inactive; ? = inconclusive; · = no result shown. Unless noted, the call rests on the fitted dose curve; in most records, active means well fitted curve in the direction sought with a large enough effect; inconclusive means small, poorly fitted or top-dose-only effect, or another doubt; inactive means no such curve, though single readings can be large; an effect the other way counts as inactive or inconclusive.

SMILES	Nrf2 inh	BRCA1 expr up	p53 reactivator	Nrf2 activator	A549 viability	IL2 activator
Cc1cc2c(s1)c(/C=N/O)c(C(=O)NCc1ccccc1F)n2C	3%	·	·	·	14%	·
COC(=O)c1[nH]c2ccccc2c1NC(=O)CN1CCN(c2cccc(OC)c2)C(C)C1 (configuration not stated)	26µM*	-61%	0%	2%	-24%	-2
Cc1cccc(N2CCN(C(=O)Cn3c(=O)c4cccn4c4ccc(F)cc43)CC2)c1C	5%	·	·	-1%	0%	·
O=c1cc(N2CCNCC2)nc2sc(-c3ccncc3)nn12	16%	·	·	·	-2%	·
CCOC(=O)c1nnn2c1nc(N1CCOCC1)c1ccccc12	-6%	-22%	-5%	0%	-2%	-1
CC1(C)Cc2c(c(N3CCOCC3)nc3sc4c(NCc5ccco5)nnnc4c23)CS1	?	-19%	-6%	5%	-11%	0
CN(c1ccccc1)S(=O)(=O)c1cccc(NC(=O)c2cc3ccccc3oc2=O)c1	9%	11µM*	15%	4%	1%	-1
CC1=C(CO)C(=O)OC([C@@H](C)C2CC[C@H]3C4C[C@H]5O[C@]56[C@@H](O)C=CC(=O)[C@]6(C)C4CC[C@]23C)C1 (some centres not stated)	13µM*	-87%	-14%	-2%	-18%	-1
CCCCCN1C=CC(=C2C(=O)c3ccccc3C2=O)C=C1	9.2µM*	?	-4%	-1%	-16%	5
O=C(CCNC(=O)c1ccc(Cl)cc1)NCCC1=CCCCC1	?	7.9µM*	9%	0%	-5%	2
OCCN1CCN(Cc2nc(-c3cccc(Cl)c3)no2)CC1	?	46%	0%	2%	-4%	-4
CCN1CCc2c(OCC(=O)N3N=C(c4cccs4)CC3c3ccc(F)cc3)cccc2C1=O (configuration not stated)	23µM*	-78%	-26%	1%	-22%	-4
O=C(NNC(=O)c1cccc2ccccc12)c1ccc(Cl)cc1Cl	?	13µM*	·	0%	-6%	0
Cc1ccc(C)c(CN2C(=O)c3ccccc3S(=O)c3ccc(C(=O)N4CCN(c5cccc(Cl)c5)CC4)cc32)c1 (configuration not stated)	3%	-14%	·	-1%	-6%	·
S=C(NCCCN1CCOCC1)N1CCN(c2nc(-c3ccccc3)cs2)CC1	-11%	2%	-4%	4%	1%	-3
Cc1ccc(NC(=O)C2CCCN2S(=O)(=O)c2cccc3nsnc23)cc1Cl (configuration not stated)	?	·	·	1%	-24%	·
Cc1cccc(C)c1NC(=O)C(c1ccnc2ccccc12)n1c(=O)c(-c2ccccc2)nc2ccccc21 (configuration not stated)	·	·	·	·	·	-1
Cc1ccc(OCc2cc(C(=O)N(CCO)Cc3cccs3)no2)cc1C	?	11µM*	1%	4%	5%	-1
COc1ccc(OC)c(CNC(=O)c2ccc3c(c2)c(C)c(C)n3Cc2ccc(Cl)cc2)c1	22%	·	·	0%	3%	·
O=C(c1ccco1)N1CCN(c2ncnc3c2[nH]c2ccc(Br)cc23)CC1	8.2µM*	-53%	-13%	-1%	-17%	-1
COc1ccc(Cn2c3ccc(OC)cc3c3nc4ccccc4nc32)cc1	-1%	-11%	19%	0%	2%	267*
COCCn1c(C)cc(C(=O)CSc2n[nH]c(N)n2)c1C	10%	33%	17%	0%	-5%	8
Cc1nn(-c2ccc(F)cc2)c(Cl)c1C(=O)OC(C)C(=O)N(C)C1CCCCC1 (configuration not stated)	18µM*	-27%	-3%	9%	-7%	-1
COc1ccc(/C=C(\NC(=O)c2ccccc2)C(=O)NC2CCCCC2)cc1	3%	·	·	-1%	0%	·
COc1cccc(C(=O)N/N=C/c2ccc(Oc3ccc([N+](=O)[O-])cn3)c(OC)c2)c1	23µM*	-7%	3%	0%	?	-3
CCN1CCC(N(Cc2cccc(OC)c2)C(=O)Nc2cccc(C)c2C)CC1	12%	·	·	4%	-14%	·
O=C(Nc1cccc(NC(=O)c2cccs2)c1)c1cccnc1	1%	-53%	-2%	13µM*	-1%	-2
